Drawing on PubChem BioAssay AID2113 (National Center for Advancing Translational Sciences (NCATS), 2009), this text covers Potency for 40 compounds.

Results filed as inconclusive are left out. Entries that show only a call come without a potency. Active and inactive are the calls of the source. Calls follow the shape of the dose curve; as a rule, active = well fitted curve in either direction with a large enough effect; inconclusive = small, poorly fitted or top-dose-only effect; inactive = no such curve, though single readings can be large or run the other way. Residues, ends and D or L forms follow the SMILES beside them.
Potency is read from the fitted curve at half-maximal effect.

The assay concerns the target Lysosomal alpha-glucosidase (Homo sapiens) (UniProt P10253). The experiment in a line: Confirmation of Inhibitors and Activators of Human alpha-Glucosidase From Spleen Homogenate. The conditions noted are these: alpha-glucosidase enzyme activity; series mostly up to 60.5 µM. The source says:
NIH Chemical Genomics Center [NCGC]
NIH Molecular Libraries Probe Production centers Network [MLPCN]
Assay Submitter (PI): Wei Zheng
Alpha-glucosidase is responsible for hydrolysis of terminal, non-reducing 1,4-linked alpha-D-glucose residues with release of alpha-D-glucose. It is a lysosomal hydrolase that is required for the degradation of a small percentage (1-3%) of cellular glycogen in human. Deficiency of this enzyme results in glycogen-storage disease type II (GSDII), also referred to as Pompe disease, an autosomal recessive disorder. Structurally normal glycogen is accumulated in lysosomes and cytoplasm in affected patients, primarily in muscle tissues. Excessive glycogen storage within lysosomes may interrupt normal functioning of other organelles and leads to cellular injury. In turn, this leads to enlargement and dysfunction of the entire organ involved (eg, cardiomyopathy and muscle weakness).
It has reported that the improper folding and trafficking of alpha-glucosidase resultinged from the genetic mutations may account for a significant number of Pomrope patients. […] We optimized this alpha-glucosidase assay in 1536-well plate format for identifying the novel small molecule inhibitors with the structures other than the sugar analogs in order to develop the new pharmacological chaperones. In particular, this assay is directed towards discovering compounds active in a more natural setting, tissue homogenate, that may have been missed by screens of the purified enzyme under more stringent conditions. This assay attempted to confirm hits from the primary screening.
NCGC Assay Protocol Summary:
This is a fluorogenic enzyme assay with 4-methylumbelliferyl-alpha-D-glucopyranoside as the substrate and human spleen homogenate containing alpha-glucosidase as the enzyme preparation. Upon hydrolysis of this fluorogenic substrate, the resulting product, 4-methylumbelliferone (which excites at 365 nm and emits at 440 nm) can be detected by a fluorescence plate reader. Data were normalized to the controls for basal activity (without enzyme) and 100% activity (with enzyme). The AC50 values were determined from concentration-response data modeled with the standard Hill equation.
Assay buffer: 50 mM citric acid (titrated with potassium phosphate to pH 5.0), 0.01% Tween-20 (pH 5.0 is an optimal condition for this enzyme assay)
1536-well assay protocol for the alpha-glucosidase from human spleen homogenate:
(1) Add 2 ul/well spleen homogenate (1 ug)
(2) Add 23 nL compounds in DMSO solution. The final titration was 0.5 nM to 58 uM.
(3) Add 2 ul of substrate (1 mM final)
(4) Incubate at 37 C for 40 min
(5) Add 2 ul stop solution (1M NaOH and 1M Glycine mixture, pH 10)
(6) Detect the assay plate in a ViewLux plate reader (PerkinElmer) with Ex=365 nm and Em=440nm.
Keywords: Alpha-glucosidase, Pompe Disease, pharmacological chaperone, chaperone therapy, high throughput screening, alpha-glucosidase inhibitor, MLSMR, MLSCN, NIH Roadmap, qHTS and NCGC
As for `CC(=O)c1ccc(N2CCN(S(=O)(=O)c3ccc4[nH]c(=O)oc4c3)CC2)cc1`, the Potency entry was “inactive”. The result for `OCC1NCC(O)C(O)C1O` (stereo not given) reads “inactive”; that for `CNC(=S)/N=C(\Nc1ccc(C)cc1)c1ccccc1`, “inactive”; that for `CCN(CC)c1ccc(/C=N/NC(=O)C(O)c2ccccc2)cc1` (stereo not given), “inactive”. The result for `Cn1c2c(c(=O)n(C)c1=O)CN(CCCN1CCOCC1)CN2` reads “inactive”; that for `COc1ccc(NS(=O)(=O)c2ccc(O)c(NC(=O)c3cc4c(C)nn(-c5ccc(F)cc5)c4s3)c2)cc1`, “inactive”. For `Cn1c(-c2ccco2)nc2cc3ccccc3cc21`, the Potency result was “inactive”.

`Cc1ccc(S(=O)(=O)N2CCN(C(=O)C3COc4ccccc4O3)CC2)cc1C` (stereo not given): the Potency result is “inactive”. With `COCCn1c(=NC(=O)c2ccc3c(c2)OCO3)c(C#N)cc2c(=O)n3cccc(C)c3nc21` the entry was “inactive”. Turning to `CC(=O)c1ccc(N2CCN(S(=O)(=O)c3ccc4c(c3)OCC(=O)N4)CC2)cc1`, the Potency entry was “inactive”.

As for `O=c1oc2ccc3ccccc3c2cc1-c1nc2c(s1)CCc1ccccc1-2`, the Potency result was “inactive”.

As to `CC1=CC(=C2C=CC(=O)C=C2)C=C(C)N1C`, the Potency entry was “inactive”.

On to `O=S(=O)(c1ccc(Cl)cc1)N1CCN(c2nc(-c3cccs3)nc3ccccc23)CC1`, for which the Potency entry is “inactive”. The result for `O=C(COC(=O)c1ccccc1Br)NCCc1ccc(F)cc1` reads “inactive”; that for `CCCN1CNc2c(c(=O)[nH]c(=S)n2CCc2cccs2)C1`, 35.5 µM (active).

With `CCc1ccc(N=CC23c4ccccc4C(c4ccccc42)C2C(=O)N(c4ccc(OC)cc4)C(=O)C23)cc1` (stereo not given), the Potency result is “inactive”. With `Cn1cnc2c(NCc3ccccc3)nc(NCCO)nc21` the entry was “inactive”. For `O=C(Cn1c(=O)[nH]n(-c2ccccc2)c1=O)N1CCCc2ccccc21`, the Potency entry is “inactive”. The result for `Cc1sc(-c2cc3cc(Cl)ccc3oc2=O)nc1-c1ccccc1` reads “inactive”; that for `O=S(=O)(c1ccccc1)N1CCN(c2ccccc2)CC1`, “inactive”.

With `CCOC(=O)CCc1cccc2c1CCC2=O`, the Potency result is “inactive”. With `O=S(=O)(c1ccccc1)N1CCN(Cc2ccccc2)CC1`, the Potency result is “inactive”.

Turning to `CCC1C(=O)NCCN1Cc1nc(-c2ccc(C)s2)oc1C` (stereo not given), the Potency entry is “inactive”. With `CCCC[C@H](NC(=O)[C@@H]1CCCN1C(=O)[C@H]1CCCN1C(=O)[C@H](Cc1ccccc1)NC(=O)[C@@H](Cc1c[nH]c2ccccc12)NC(=O)[C@H](C)NC(=O)[C@H](CCCN=C(N)N)NC(=O)OC(C)(C)C)C(N)=O` (HELM PEPTIDE1{[CC(C)(C)OC(=O)[*:2]].R.A.[dW].F.[dP].P.[Nle].[am]}$$$$V2.0) the entry was “inactive”; with `COc1ccc(C#Cc2c[nH]c(=O)c3cncnc23)cc1OC`, “inactive”.

`COc1cccc2ccc(/C=C/c3ccc4c(c3)OCO4)nc12`: the Potency entry is “inactive”. The result for `C(=C\c1ccc2ccccc2n1)/c1ccc2c(c1)OCO2` reads “inactive”. For `COc1ccc(C(=O)N2CCN(c3ccc([N+](=O)[O-])c(NCCc4ccc(OC)c(OC)c4)c3)CC2)cc1`, the Potency result was “inactive”.

Regarding `C[C@H]1OC(OC2C(O)[C@@H](O)C(OC3C(O)[C@@H](O)C(O)O[C@@H]3CO)O[C@@H]2CO)[C@H](O)C(O)C1N[C@H]1C=C(CO)[C@@H](O)[C@H](O)C1O` (stereo not given in full), the Potency result was “inactive”. With `CCCCN1C[C@H](O)[C@@H](O)[C@H](O)[C@H]1CO` the entry was “inactive”; with `O=c1[nH]cc(CCc2ccccc2)c2ncncc12`, “inactive”; with `O=C(NC(C(=O)c1ccccc1)n1ccc(=O)[nH]c1=O)c1ccccc1` (stereo not given), “inactive”.

For `CCCN1CNc2c(c(=O)[nH]c(=S)n2CCc2ccc(OCC)c(OCC)c2)C1`, the Potency was 25.1 µM (active). With `Nc1ccccc1S(=O)(=O)N1CCOCC1` the entry was “inactive”; with `CC(=O)c1ccc(N2CCN(S(=O)(=O)c3ccc4c(c3)CCCN4C(C)=O)CC2)cc1`, “inactive”; with `COc1cc(/C=C/c2ccc3ccccc3n2)cc(OC)c1O`, “inactive”. As to `O=C(O)c1cc2c(ccc3ccccc32)o1`, the Potency result was “inactive”. For `C/C=C1\COC(C(=O)NCCN2CCOCC2)(C(F)(F)F)C=C1C=C1CCCCC1` (stereo not given), the Potency entry is “inactive”. With `Nc1cccc(S(=O)(=O)N2CCOCC2)c1` the entry was “inactive”.

With `CC(=O)c1ccc(N2CCN(C(=O)c3ccc4c(c3)CCC(=O)N4)CC2)cc1`, the Potency result is “inactive”.
